Source: PubChem BioAssay (National Center for Advancing Translational Sciences (NCATS))
Pf growth 96h – inhibits malaria parasite growth, 96 h; P. falciparum luciferase reporter growth, 96 h; Potency, µM (titrated, usually from 28.7 µM), usual class: inhibitors; actives 6.9% (n = 320,000); AID 504834
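Delayed-death screen, second-generation endpoint: infected erythrocytes, 2% hematocrit, 0.05% parasitemia final; 96 hours at 37 C, 5% CO2; luciferase detection reagent; luminescence decrease equals reduced growth.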
SARS PLpro yeast – SARS-CoV PLP inhibition in yeast; S. cerevisiae expressing SARS-CoV PLpro, growth rescue; Potency, µM (doses to about 32.9 µM), actives largely listed as activators; actives 0.19% (n = 330,000); calls by dose curve; note: nearly all actives have a fitted effect of over 55% in size
Sm TGR block – blocks Schistosoma mansoni thioredoxin glutathione reductase | purified TGR, DTNB reduction, TNB absorbance 405 nm | Potency, µM (highest dose often 114 µM), actives largely listed as inhibitors | actives 3% (n = 360,000); note: nearly all actives have a fitted effect of over 60% in size
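First, TGR (20 nM dispensed) and NADPH were mixed with compound. Second, a 15 min room-temperature incubation followed. Third, further NADPH and then DTNB were added to start the reaction. Finally, TNB absorbance was monitored kinetically.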
Pf growth 48h – P. falciparum growth inhibition at 48 hours (one generation); Potency, µM (highest dose often 28.7 µM), usual class: inhibitors; actives 5.9% (n = 310,000); P. falciparum luciferase growth in erythrocytes, 48 h; AID 504832
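Parasite viability was followed by luminescence of a genomically integrated firefly luciferase. Cultures held 0.1% parasitemia at 2% hematocrit (final), incubated under 5% CO2 at 37 C.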
Hits are given with their value; – = inactive; ? = inconclusive; · = no result shown. Rows were chosen to be rich in hits. Some 12% of all compounds tested hit in one or more screens of this group. Unless noted, calls come from the whole dose curve; as a rule, active = well fitted curve in the direction sought with a large enough effect; inconclusive = small, poorly fitted or top-dose-only effect, or another doubt; inactive = no such curve, though single readings can be large; an effect the other way counts as inactive or inconclusive.

SMILES	Pf growth 96h	SARS PLpro yeast	Sm TGR block	Pf growth 48h
COc1ccc(N2CC(NC(=O)/C=C\c3ccccc3)CC2=O)cc1OC (configuration not stated)	·	·	–	·
CCC(=N\NC(=O)COc1ccccc1OC)/C(CC)=N/NC(=O)COc1ccccc1OC	?	–	–	9.3µM
O=C(c1cccc(F)c1)N1CCC(c2nc3ccccc3s2)CC1	4.1µM	–	–	–
COc1ccccc1CNC(=O)C1CCN(c2nc3ccc(Cl)cc3[nH]2)CC1	·	·	–	·
CCCCNC(=O)c1cc(-c2ccc(OC)cc2)nc2n[nH]c(-c3cccc([N+](=O)[O-])c3)c12	·	·	–	·
CCOc1ccc(NC(=O)C(C)Sc2nnc(C)n2C)cc1 (configuration not stated)	13µM	–	–	–
CC(=O)c1ccc(NC(=O)/C(=C\c2ccc(F)cc2)NC(=O)c2ccco2)cc1	–	–	–	–
CCN1CCN(c2ncnc3c2oc2nc(C(C)C)c4c(c23)CCC4)CC1	3.3µM	–	–	–
CCCn1c(=O)c(F)cn(Cc2ccc(OC)c([N+](=O)[O-])c2)c1=O	–	–	–	–
COc1ccc(S(=O)(=O)N(Cc2nc(-c3ccc(C)cc3)no2)C2CCCCC2)cc1	·	·	–	·
CC1CCN(S(=O)(=O)c2ccc3c(c2)N(CC(=O)NC(C)C)C(=O)CO3)CC1	·	·	–	·
Cc1ccccc1CN1C[C@@H]2C[C@@H](c3cnc(N4CCOCC4)s3)N3CCC[C@@]23C1=O	–	–	16µM	?
C/C(=N\NC(=O)c1cc(-c2ccncc2)nc2ccccc12)c1ccc(OC(F)F)cc1	3.29µM	–	–	–
Cc1ccc(N(Cc2ccccc2)C(=O)CN2C(=O)NC3(CCCC3)C2=O)cc1	?	–	–	?
COc1ccc(C(C(=O)NCC2CCCO2)N(C(=O)c2snc(C(N)=O)c2N)c2ccc(C)cc2)cc1OC (configuration not stated)	13.1µM	–	–	10.4µM
Cc1cccc(N2CCN(C(=O)c3cccs3)CC2)c1C	10µM	–	–	–
Cc1cc2oc(C(=O)N(Cc3cccs3)C3CCS(=O)(=O)C3)cc(=O)c2cc1Cl (configuration not stated)	?	–	–	?
CCOC(=O)c1ccccc1NC(=O)Cn1c(=O)n(CCC(=O)NCc2ccccc2OC)c(=O)c2ccccc21	·	·	–	·
CN(C)c1cccc2c1c(NS(=O)(=O)c1cn(C)cn1)nn2C	?	–	50.1µM	–
CCOc1ccc(S(=O)(=O)Nc2cccc(-c3ccc(N4CCCC4)nn3)c2)cc1	·	·	–	·
Cc1cccc(OCC(=O)Nc2ccccc2N2CCN(C)CC2)c1	–	–	–	–
O=C(NCC1CCCO1)c1nn2c(C(F)(F)F)cc(-c3ccc(Br)o3)nc2c1Br (configuration not stated)	–	–	16µM	?
O=C(c1cn(Cc2ccccc2)nc1-c1cccnc1)N1CCN(Cc2ccccc2)CC1	?	–	–	?
CC[N+]1=CN(c2ccccc2)C(C)=CC1(C)C	4.15µM	–	–	?
CC1=C(C(=O)N2CCCC(N3CCN(c4cccc(C(F)(F)F)c4)CC3)C2)OCCO1 (configuration not stated)	13µM	–	–	–
SMILES	Pf growth 96h	SARS PLpro yeast	Sm TGR block	Pf growth 48h
CCOC(=O)C1(Cc2cccc(Cl)c2)CCCN(C(=O)CCSC)C1 (configuration not stated)	–	–	–	–
Cc1cc(/C=C2\C(=O)NC(=O)N(c3ccccc3F)C2=O)c(C)n1-c1cc(C(=O)O)cc(C(=O)O)c1	–	–	8.9µM	–
C/C(CC(=O)Nc1ccc(Cl)cc1Cl)=N\NC(=O)C(=O)N1CCCC1	–	–	–	–
COC(=O)c1cc(NC(=O)Cn2c(=O)oc3ccccc32)cc(C(=O)OC)c1	–	–	–	–
CC(C)(C)c1ccc(Cn2nnc3c(=O)[nH]c(C4CCCN(C(=O)c5cccs5)C4)nc32)cc1 (configuration not stated)	4.1µM	–	–	?
O=C(O)CCN1CC2([N+](=O)[O-])C=CC(=O)C([N+](=O)[O-])(C1)C2CC(=O)c1ccccc1 (configuration not stated)	–	–	18µM	–
COc1cc(-c2nc(-c3ccccc3)c(-c3cccs3)[nH]2)cc(OC)c1O	1.9µM	–	–	·
Cc1ccc2nc(-c3ccncc3)cc(C(=O)NCc3ccccc3F)c2c1	14.7µM	–	–	?
N#Cc1cnn(-c2nc(SCc3ccccc3)nc3sc4c(c23)CCCC4)c1N	?	–	–	–
Cc1cccc(NC(=O)c2cccc(OC(=S)N3CCOCC3)c2)c1C	1.9µM	–	–	–
COc1ccc(OC)c(NC(=O)CSc2nnc3ccc4ccccc4n23)c1	·	·	–	·
CCOC(=O)N1CCN(c2ccccc2OC)CC1	–	–	–	–
Cc1cc(=O)oc2cc(OCC(=O)N3CC(=O)Nc4ccccc43)c(Cl)cc12	?	–	–	13µM
COc1ccccc1CNC(=O)[C@H](Cc1c[nH]c2ccccc12)NC(=O)[C@@H]1Cc2ccccc2CN1	10µM	–	–	?
CC(NCCC(c1ccccc1)c1ccccc1)c1ccccc1 (configuration not stated)	11µM	–	–	13µM
Cc1ccc2[nH]c3c(c2c1)CN(C(=O)CN1CCN(Cc2ccc4c(c2)OCO4)CC1)CC3	9.3µM	–	–	?
CCOC(=O)c1ccc(NC(=O)c2oc(=O)c3ccccc3c2-c2ccccc2)cc1	·	·	–	·
Cc1nonc1C(=O)N/N=C/c1ccc([N+](=O)[O-])o1	?	–	45µM	?
CCCCNC(=O)c1[nH]c2ccccc2c1Sc1ccc(C)cc1	·	·	–	·
Cc1ccc(Oc2ccc(NC(=O)Cn3ccsc3=N)cc2)cc1	·	–	–	10.4µM
CCN(CC)C(=O)COCc1cc(-c2ccc3c(c2)OCO3)on1	–	–	–	–
S=C(NCc1ccncc1)Nc1ccc(Cl)c(Cl)c1	?	–	?	?
CCOC(=O)N1CCC(N2C(=O)c3ccccc3C2Nc2cc(OC)c(OC)c(OC)c2)CC1 (configuration not stated)	?	–	–	?
O=C(CNC(=O)c1ccc2c(c1)S(=O)(=O)N=C1CCCCCN12)Nc1ccc(F)c(F)c1	?	–	–	10.4µM
COCCNC(=O)c1csc(Nc2cccc3ccccc23)n1	?	?	–	?
NC(N)=NCC(O)CN(c1ccccc1)c1ccccc1 (configuration not stated)	1.5µM	–	–	1.2µM
CC(C)CCn1c(CN2CCN(C(=O)c3ccco3)CC2)nc2c1c(=O)n(C)c(=O)n2C	6.6µM	–	?	·
